TDP1 block = blocks human tyrosyl-DNA phosphodiesterase 1; Q9NUW8; recombinant TDP1, AlphaScreen DNA substrate cleavage; Potency, µM (series often up to 130 µM), inactives show top-dose activity change, negative = inhibition, most hits filed as inhibitors; 350,000 tested, 0.28% active; AID 485290; note: % is set by controls: 0 for no effect and ±100 for the full control effect; nearly all actives have a fitted effect of over 40% in size
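Signal: AlphaScreen proximity between streptavidin donor and anti-FITC acceptor beads on intact substrate. Reaction: Tdp1 1 nM, substrate 15 nM final, 5 min RT after 15 min compound preincubation.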
VDR inh = blocks the human vitamin D receptor; P11473; VDR-SRC2-3 peptide fluorescence polarization, 2 h; Potency, µM, without a hit: max response, negative = inhibition, most hits filed as inhibitors; 400,000 tested, 0.93% active; AID 504847; note: % is set by controls: 0 for no effect and ±100 for the full control effect
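Compounds are added to VDR with labelled SRC2-3 coactivator peptide and held 2 h at room temperature. Inhibition of the VDR–peptide interaction is then read as a change in fluorescence polarization.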
S-ASM inh = blocks human secretory acid sphingomyelinase. P17405. placental ASM, HMU-PC fluorogenic substrate, 60 min. Potency, µM (top dose mostly 57.5 µM), for inactives: at the highest dose activity change, negative = inhibition, usual class: inhibitors. 340,000 tested, 0.006% active. AID 504937
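Fluorogenic HMU-PC substrate (9 uM final) is turned over by placental ASM in 60 min at 37 C after a 10 min compound preincubation. Reaction ended by alkaline stop (pH 10), with fluorescence read at 386/447 nm.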
Tb PFK block = inhibitors of T. brucei phosphofructokinase | O15648 | T. brucei PFK, ADP-Glo luminescence | Potency, µM (titrated, usually from 57.5 µM), without a hit: top-dose activity, negative = inhibition, usual class: inhibitors | 330,000 tested, 0.17% active | AID 485367;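 note: 0% = uninhibited 1x PFK enzyme wells and -100% = no-enzyme wells; nearly all actives have a fitted effect of over 60% in size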
Target sequence (O15648 whole entry, looked up): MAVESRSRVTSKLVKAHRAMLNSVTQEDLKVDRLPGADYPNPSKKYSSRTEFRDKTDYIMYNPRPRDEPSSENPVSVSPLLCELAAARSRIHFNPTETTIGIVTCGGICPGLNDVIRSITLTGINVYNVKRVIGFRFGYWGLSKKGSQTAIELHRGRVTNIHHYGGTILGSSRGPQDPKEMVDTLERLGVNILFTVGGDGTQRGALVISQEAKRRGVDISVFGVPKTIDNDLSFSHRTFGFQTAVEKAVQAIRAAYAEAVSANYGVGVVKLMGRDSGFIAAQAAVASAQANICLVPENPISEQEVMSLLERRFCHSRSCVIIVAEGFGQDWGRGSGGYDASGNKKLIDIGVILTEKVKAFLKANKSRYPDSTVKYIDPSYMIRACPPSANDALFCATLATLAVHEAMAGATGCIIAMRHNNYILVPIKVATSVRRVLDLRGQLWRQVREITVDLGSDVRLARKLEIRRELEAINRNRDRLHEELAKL
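Activity is normalized to no-enzyme wells (full inhibition) and 1.25 nM enzyme wells (no inhibition). Reaction: 0.5 mM F6P, 0.1 mM ATP, 45 min RT, ADP-Glo luminescence; concentration-response curves fitted and classed by quality.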
PLK1 PBD inh = blocks phosphopeptide binding to human PLK1 polo-box domain | P53350 | Plk1 PBD binding of FITC phosphopeptide, fluorescence polarization | Potency, µM, inactives show max response, negative = inhibition, actives largely listed as inhibitors | 360,000 tested, 2.8% active; note: series mostly up to about 57 µM; % is set by controls: 0 for no effect and ±100 for the full control effect; nearly all actives have a fitted effect of over 65% in size
Pin1 inh = inhibitors of human Pin1; Q13526; Pin1 FP peptide displacement, HiFluor488, 10 min; Potency, µM (series often up to 115 µM), inactives show at the highest dose activity, negative = inhibition, hits mostly inhibitors; 390,000 tested, 0.009% active; AID 504891; active = well fitted inhibition curve with a large enough effect in the polarisation, with a control signal flat, not every such curve was filed as active; inconclusive = small, poorly fitted or top-dose-only effect, or effect the other way, or a change in a side signal; inactive = no such curve, though single readings can be large or run the other way; the % refers to the polarisation; note: % is set by controls: 0 for no effect and ±100 for the full control effect
* marks the source's active call; other numbers are inactive results; u = inconclusive; x = no result shown; [ ] = remark or other dose. Compounds with a hit are over-represented: about 3.1% of the library has one in this group of screens. Unless noted, calls come from the whole dose curve; as a rule, active = well fitted curve in the direction sought with a large enough effect; inconclusive = small, poorly fitted or top-dose-only effect, or another doubt; inactive = no such curve, though single readings can be large; an effect the other way counts as inactive or inconclusive. Potency is the fitted concentration of half-maximal effect.

SMILES	TDP1 block	VDR inh	S-ASM inh	Tb PFK block	PLK1 PBD inh	Pin1 inh
CN1CCC(=NNC(=O)C(=O)Nc2cccc(Br)c2)CC1	9%	71µM*	-1%	-2%	12µM*	-1%
COc1ccc(C2Nc3ccccc3C(=O)N2c2cccc3ccccc23)cc1COc1c(C)cccc1C (stereo unspecified)	0%	-1%	x	x	x	2%
O=c1oc2c3c4c(cc2s1)CCCN4CCC3	14µM*	79µM*	-5%	u	27µM*	u
CC(=O)C1=C(O)C(=O)N(c2ccccn2)C1c1ccccc1[N+](=O)[O-] (stereo unspecified)	x	u	1%	2%	3.4µM*	-6%
O=C(Nc1cccc(NC(=O)c2ccccc2[N+](=O)[O-])n1)c1ccccc1[N+](=O)[O-]	10%	-10%	-2%	0%	2.7µM*	-6%
O=C1C=CC(=O)N1CCCCCCCCCCN1C(=O)C=CC1=O	x	16µM*	1%	x	1.2µM*	5%
COC(=O)CCS(=O)(=O)c1nc(-c2ccccc2)cc(C(F)(F)F)n1	2%	20µM*	3%	-18%	21µM*	-2%
CC(=O)OCCn1c(=O)c2cc3c(=O)n(CCOC(C)=O)c(=O)c3cc2c1=O	6%	4%	2%	-4%	12µM*	-3%
CN1/C(=C\C(=O)COC(=O)CNC(=O)c2ccc3ccccc3c2)C(C)(C)c2ccccc21	3%	-28%	87%	12%	19µM*	u
COc1ccc(C2C=C(c3ccccc3)Nc3nc(NS(=O)(=O)c4ccccc4)nn32)cc1 (stereo unspecified)	0%	2%	x	x	x	-8%
Cc1ccc(C(C)NC(=O)/C(C#N)=C\c2c(C)[nH]c3ccccc23)cc1 (stereo unspecified)	4%	u	-13%	1%	24µM*	u
O=Cc1cn(CCC(=O)O)nc1-c1cccc(Br)c1	5%	-18%	0%	-2%	-8%	-7%
CCCCc1nc2c(c3c1C[C@H](C)OC3)CN(S(=O)(=O)c1ccc(Cl)c3nonc13)CC2	10%[21 µM]	x	x	x	x	x
CC[Si](CC)(CC)O[C@H]([C@@H](C)COCOC)[C@@H](C)COCc1ccc(OC)cc1	4%	-4%	x	x	x	2%
CCN(CC)CCCNC(=S)N(Cc1cccnc1)Cc1cc2cccc(C)c2[nH]c1=O	0%	-8%	2%	0%	-16%	2%
O=C(CCNC(=O)c1ccccc1)Nc1cccnc1	0%	-11%	3%	-9%	27µM*	1%
CC12C(=O)N(c3ccccn3)C(=O)C1C1C=CC2C1 (stereo unspecified)	2%	u	1%	3%	30µM*	-6%
Cc1ccc(NC(CC(=O)c2ccccc2)C(=O)O)cc1Cl (stereo unspecified)	5%	u	7%	-8%	24µM*	17%
CCOc1ccc(NS(=O)(=O)c2ccc3c(c2)N(C(C)=O)CCS3)cc1	1%	-18%	3%	-1%	27µM*	0%
CC(=O)c1ccc(N2CCN(S(=O)(=O)c3ccc4c(c3)NC(=O)CC(=O)N4)CC2)cc1	x	u	5%	-7%	27µM*	30%
Cc1ccc(NS(=O)(=O)c2cc3c(cc2N(C)C)NC(=O)CC3)cc1C	0%	x	x	x	x	-7%
CCOC(=O)c1sc(N2N=C(C)/C(=C\c3ccc(OCC(=O)OC)cc3)C2=O)nc1C	5%	u	-6%	1%	13µM*	5%
CCCCc1nc2c(c3c1C[C@H](C)OC3)CN(C(=O)Nc1cccc(C#N)c1)CC2	6%[12.3 µM]	x	x	x	x	x
Fc1ccc(C(c2ccc(F)cc2)N2CCN(CC=Cc3ccccc3)CC2)cc1	x	-10%	x	x	x	x
Cn1ccnc1Sc1cc(NCCCO)c([N+](=O)[O-])c2nonc12	8%	20µM*	-2%	-27%	3µM*	6%
CCOc1ccc(CCNS(=O)(=O)c2ccc(-c3ccc(=O)[nH]n3)o2)cc1OCC	3%	-5%	-1%	-1%	-6%	-9%
CC(=O)Oc1cc(-c2coc3cc(OC(C)=O)c(OC(C)=O)c(OC(C)=O)c3c2=O)cc(OC(C)=O)c1OC(C)=O	x	18µM*	x	x	x	x
CC(=O)N1c2ccc(S(=O)(=O)NCC3CCC(C(=O)Nc4cccc(C)c4C)CC3)cc2CC1C (stereo unspecified)	-5%	17%	x	x	x	152%
COc1ccc2ccccc2c1C(O)c1nccn1C (stereo unspecified)	4%	-18%	9%	-6%	24µM*	u

Source: PubChem (National Center for Advancing Translational Sciences (NCATS))
